# Measured values taken from PubChem BioAssay AID651650 (Sanford-Burnham Center for Chemical Genomics, 2012).
# Target: Neuropilin-1 (Homo sapiens) (UniProt O14786)
# Assay: blockers of CendR peptide binding to NRP-1 – biochemical, FP and AlphaScreen panel, dose response (AID 651650)
# Conditions: NRP-1 b1b2 / RPARPAR peptide binding, FP or AlphaScreen; run 1, at 100 µM (top of the series)
# Neuropilin-1 (Homo sapiens), sequence (O14786 whole entry, looked up): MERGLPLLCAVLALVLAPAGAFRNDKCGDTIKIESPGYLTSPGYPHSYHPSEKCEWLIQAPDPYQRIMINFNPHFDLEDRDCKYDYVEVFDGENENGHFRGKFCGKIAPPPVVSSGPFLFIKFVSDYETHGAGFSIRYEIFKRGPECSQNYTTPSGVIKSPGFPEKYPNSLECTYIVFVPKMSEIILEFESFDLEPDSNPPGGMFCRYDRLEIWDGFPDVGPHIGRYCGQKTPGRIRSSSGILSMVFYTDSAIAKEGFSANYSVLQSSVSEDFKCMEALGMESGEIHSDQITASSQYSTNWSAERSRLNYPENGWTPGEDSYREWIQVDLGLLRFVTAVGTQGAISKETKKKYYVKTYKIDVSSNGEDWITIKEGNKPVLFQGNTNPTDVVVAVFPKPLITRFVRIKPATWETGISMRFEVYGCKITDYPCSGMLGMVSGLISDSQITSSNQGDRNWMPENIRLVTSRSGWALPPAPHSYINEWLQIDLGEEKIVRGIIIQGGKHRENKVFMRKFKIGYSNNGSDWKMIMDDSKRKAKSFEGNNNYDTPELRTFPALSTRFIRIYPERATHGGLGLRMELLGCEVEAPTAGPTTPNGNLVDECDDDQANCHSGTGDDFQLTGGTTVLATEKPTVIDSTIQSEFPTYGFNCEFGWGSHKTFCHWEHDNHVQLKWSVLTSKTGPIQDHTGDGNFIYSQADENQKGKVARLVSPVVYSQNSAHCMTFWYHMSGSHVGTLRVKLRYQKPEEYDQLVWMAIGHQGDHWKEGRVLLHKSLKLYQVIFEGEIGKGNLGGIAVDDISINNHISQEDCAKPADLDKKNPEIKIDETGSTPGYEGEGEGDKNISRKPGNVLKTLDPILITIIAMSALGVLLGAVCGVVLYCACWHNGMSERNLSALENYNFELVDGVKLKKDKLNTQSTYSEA
row,SMILES,inhibition
1,Cc1ccccc1Nc1cc(=O)oc2ccccc12,5.19%
2,COc1cccc(C(=O)N2N=C(c3ccccc3)CC2(O)C(F)(F)F)c1 (configuration not stated),35.9%
3,CC(=O)Nc1ccccc1OCC(=O)N(Cc1ccccc1)C(C)C,18.2%
4,CC(C)c1ccc(S(=O)(=O)N2CCN(C(=O)CN3C(=O)c4ccccc4C3=O)CC2)cc1,64.7%
5,COc1ccc(CCNC(=O)c2ccc(Cl)c(S(=O)(=O)N(C)c3ccccc3)c2)cc1,-7.22%
6,Cc1ccnc(N2CCC(C(=O)Nc3ccc4c(c3)OCCO4)CC2)n1,41.7%
7,CC1(C(=O)NCc2cccc3ccccc23)CCN1Cc1cccc2c1OCO2 (configuration not stated),21%
8,CCC(=O)Nc1nc2nc(-c3ccccc3)cc(-c3ccccc3)n2n1,37.2%
9,CC1(C)c2ccccc2C(=O)c2ccccc21,-7.21%
10,Cc1ccc(Cl)c(NC(=O)CSc2cccc[n+]2[O-])c1Cl,-8.97%
11,CCNC(=O)C1(C)CCCN(C(=O)c2nc(C)oc2C)C1 (configuration not stated),20.1%
12,COc1ccc(C(=O)N[C@H](C(=O)Nc2nc3c(s2)CCCC3)C(C)C)cc1,22.5%
13,Cn1cccc1C1Nc2ccccc2NC2=C1C(=O)CC(C)(C)C2 (configuration not stated),12.9%
14,FC(F)(F)c1cc(C(F)(F)F)c2ccc(Oc3ccccc3)nc2n1,22.5%
15,COc1ccc(/C=N/NC(=O)c2ccccc2Cl)cc1CSc1nc2ccccc2s1,28.7%
16,COc1ccc(CN2C(=O)c3ccccc3C2=O)cc1C(=O)Nc1ccccc1N1CCOCC1,30%

row,SMILES,inhibition
1,Cc1cnc(C(=O)OCC(=O)Nc2sc3c(c2C#N)CCC3)cn1,44.2%
2,c1ccc2c(c1)CCCN2Cc1nnnn1CC1CCCO1 (configuration not stated),48.9%
3,O=C(CCn1c(=O)c2cccn2c2cccnc21)NCc1cccc(Cl)c1,5.81%
4,Cc1ccc(C(=O)Nc2ccccc2-c2ccccc2)cc1S(=O)(=O)Nc1ccccc1,32.1%
5,COc1cc2c(cc1OC)C(Nc1ccc(S(N)(=O)=O)cc1)=NC(C)(C)C2,71.9%
6,COc1ccc(CCNC(=O)c2c(O)c3cccc4c3n(c2=O)CC4)cc1OC,37.4%
7,Cc1ccc(C(=O)N2CCN(C34CC5CC(CC(C5)C3)C4)CC2)o1,57.6%
8,CCC1=C(OC(=O)N(CC)CC)N2C(=O)OC(=NCCOC)[C@]2(Cc2ccccc2)[C@H]2C1=CC[C@H]1C(=O)N(CC(=O)OC)C(=O)[C@H]12,56.3%
9,CC(=O)/C(=N\Nc1ccc(Cl)cc1Cl)Sc1cccc2cccnc12,24.8%
10,CC1CCN(C(=O)CSc2nncn2C)CC1,0.359%
11,Cc1ccc(N(C(=O)c2ccc(CN3CCOCC3)o2)C(C(=O)NCCC(C)C)c2cccs2)c(C)c1 (configuration not stated),16%
12,O=C(Nc1cccc2c1CCCC2)c1cc(C2CCCCN2C(=O)CCCc2ccccc2)on1 (configuration not stated),-15%
13,COc1ccc(N=C2C(=Nc3ccc(OC)cc3)N(c3ccc(N(C)C)cc3)C(=S)N2c2ccc(OC)cc2)cc1,50.6%
14,Cc1cc(NC(=O)CCC(=O)NNC(=O)c2ccc(C(C)(C)C)cc2)no1,102%
15,CC(=O)Nc1ccc2nc3c(=O)n(C)c(=O)n(C)c3nc2c1,84.8%
16,CCOC(=O)C1=C(O)C(=O)N(c2ccccc2)C1c1cccc([N+](=O)[O-])c1 (configuration not stated),26.5%
